This is a sample that favours compounds with a hit; in the whole collection about 10% have one here.
NS1 inh: qHTS Assay for Inhibitors of Influenza NS1 Protein Function. Potency, µM (doses to about 46.1 µM), without a hit: top-dose activity, positive = more growth. 270,000 compounds, 0.4% hits. AID 2326, 2010; calls by dose curve; also: potency is read from the fitted curve at half-maximal effect; actives are rising curves; nearly all actives have a fitted effect of over 50% in size
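Read-out: OD600 growth recovery of NS1-expressing budding yeast. Cells grown overnight at 30C in -URA glucose medium, washed, resuspended and diluted 1:100 in 2% galactose assay medium, pH 6.0. Same strain lacking NS1 served as positive control.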
Pf growth 96h: Primary qHTS for delayed death inhibitors of the malarial parasite plastid, 96 hour incubation | 320,000 compounds, 6.9% hits | Potency, µM (doses to about 28.7 µM), for inactives: at the highest dose activity change, negative = inhibition, most hits filed as inhibitors | P. falciparum luciferase reporter growth, 96 h | AID 504834, 2011; also: potency is read from the fitted curve at half-maximal effect; % is scaled to controls: 0 for no effect and ±100 for the full control effect
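Two parasite generations (96 h, 37 C, 5% CO2) of compound exposure in infected erythrocytes (0.05% parasitemia, 2% hematocrit). Luciferase-reporter P. falciparum; decreased luminescence indicates inhibited growth, aimed at apicoplast-acting delayed death.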
Pf growth 48h: Primary qHTS for delayed death inhibitors of the malarial parasite plastid, 48 hour incubation | Potency, µM (highest dose often 28.7 µM), inactives show at the top dose activity change, negative = inhibition, actives largely listed as inhibitors | P. falciparum luciferase growth in erythrocytes, 48 h | 310,000 compounds, 5.9% hits; also: potency is read from the fitted curve at half-maximal effect; % is scaled to controls: 0 for no effect and ±100 for the full control effect
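First compound was added to culture medium, then infected red cells at 0.1% parasitemia and 2% hematocrit (final). After incubation at 37 C under 5% CO2, luciferase detection reagent was dispensed and light output recorded.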
SARS PLpro yeast-1: qHTS of Yeast-based Assay for SARS-CoV PLP; S. cerevisiae expressing SARS-CoV PLpro, growth rescue; Potency, µM (titrated, usually from 32.9 µM), without a hit: at the highest dose activity, positive = growth rescue, usual class: activators; 330,000 compounds, 0.19% hits; AID 485353, 2010; calls by dose curve; also: potency is read from the fitted curve at half-maximal effect; 0% is about no effect; nearly all actives have a fitted effect of over 55% in size
SARS PLpro yeast-2: qHTS of Yeast-based Assay for SARS-CoV PLP: Hit Validation | shares compounds with SARS PLpro yeast-1 | yeast expressing SARS-CoV PLpro, growth phenotype rescue | calls only | 1,000 compounds, 19% hits | AID 652038, 2013; call rule not given here
* hit, by the source's call; i = inactive; ? = inconclusive; . = no result shown; + = active, no number; [ ] = dose if it differs, or a comment. Unless noted, calls follow the shape of the dose curve; as a rule, active = well fitted inhibition curve with a large enough effect; inconclusive = small, poorly fitted or top-dose-only effect, or another doubt; inactive = no such curve, though single readings can be large or run the other way.

SMILES	NS1 inh	Pf growth 96h	Pf growth 48h	SARS PLpro yeast-1	SARS PLpro yeast-2
COC(=O)c1sc(=S)sc1C(=O)OC	-12%	?	-8%	6.3µM*	?
Cc1nnsc1C(=O)N/N=C/c1ccc2ccccc2c1O	9%	3.3µM*	2.6µM*	1µM*	i
CC1CCC(NC(=O)CCNC(=O)c2ccc(Br)cc2)CC1 (configuration not stated)	.	98%	87%	2%	.
Cc1ccccc1CN1C2=NCCN2C(=O)C2=C1CCN(Cc1ccccc1)C2	6%	.	.	.	.
O=C(c1ccc(O)c(Cl)c1)N1CCN(S(=O)(=O)c2ccccc2)CC1	9%	-2%	-6%	?	i
CCCCC(=O)NC(c1ccccc1)c1ccc2cccnc2c1O (configuration not stated)	2%	?	?	4.5µM*	i
CN(CC(=O)Nc1ccc(Cl)c(C(F)(F)F)c1)C(=O)/C=C/c1cccs1	.	?	?	?	i
CCOC(=O)CN(C(=O)CSc1nnc(C)n1-c1ccccc1)c1ccccc1	-3%	5%	1%	1%	.
COc1ccccc1N(C)S(=O)(=O)c1ccc(C(=O)Nc2cc(F)ccc2C)cc1	.	.	.	3%	.
Cc1ccc(CNC(=O)CCS(=O)(=O)c2ccc(Br)cc2)cc1	.	?	-11%	0%	.
Cc1ccc(NC(=O)CCNS(=O)(=O)c2ccc(Br)cc2)cc1S(=O)(=O)N1CCOCC1	.	?	?	?	i
Cc1cc(C)c(NC(=O)CCCn2c(=O)oc3ccccc32)c(C)c1	.	-14%	-13%	-12%	.
Cc1nc2ccccn2c1C(=O)NNC(=O)Nc1cccc(C(F)(F)F)c1	-5%	-29%	22%	3%	.
Cc1cc(C)nc(SCc2ccc(C(=O)N/N=C/c3cccc(O)c3O)cc2)n1	-7%	4.7µM*	10µM*	3.2µM*	+
CNC/C(Cl)=N/S(=O)(=O)c1ccc(C)cc1	1%	.	.	.	.
CC(=O)NC(c1ccc(C)cc1)c1cc(Cl)c2cccnc2c1O (configuration not stated)	-41%	29%	?	?	+
CC(=O)N1c2ccc(S(=O)(=O)N(C)CC(=O)NC3CCCCC3C)cc2CC1C (configuration not stated)	?	0%	?	7%	.
Cc1onc(-c2ccccc2)c1C(=O)NC(=S)NNC(=O)c1ccccc1O	-10%	?	?	4.5µM*	i
CCOc1ccc(CN(C)C(=O)CNC(=O)c2ccc(Br)o2)cc1OC	10%	2%	-6%	5%	.
CC1CCN(C(=O)c2cc(F)c(F)cc2Cl)CC1	2%	-19%	-10%	-1%	.
CCN(CC)S(=O)(=O)c1cc(C(=O)OCC(=O)Nc2c(F)cccc2F)ccc1F	-19%	0%	10%	?	i
Cc1nnc(SCC(=O)NNC(=O)C(C)C)[nH]c1=O	5%	12µM*	18%	22µM*	i
Fc1cccc(-c2cc3nc4c(c(N5CCN(c6cnccn6)CC5)n3n2)CCCC4)c1	-2%	.	.	.	.
COc1cc(NS(=O)(=O)c2ccc(NC(=O)COc3ccc(C)cc3)cc2)nc(OC)n1	-22%	15%	?	11µM*	i
NC(=S)N/N=C/c1ccc2c(c1)OCCO2	.	-7%	113%	14µM*	+
SMILES	NS1 inh	Pf growth 96h	Pf growth 48h	SARS PLpro yeast-1	SARS PLpro yeast-2
CCNc1nc(NCC)nc(N/N=C/c2ccc(O)c(O)c2)n1	-8%	?	-177%	11µM*	i
C/C=C(\C)C(=O)N1CCC(C(=O)c2ccccc2)CC1	5%	20%	-9%[0.00184 µM]	0%	.
C/C(=N\NC(=O)c1cc(-c2cccnc2)nc2ccccc12)c1ccccc1O	10%	?	6.6µM*	10µM*	+
NC(=S)N/N=C/c1cccnc1	.	-12%	-10%	.	.
O=C(Cc1ccc(Cl)cc1)N/N=C/c1cccc(O)c1	-12%	7%	32%	-4%	.
COc1ccc(Nc2nc(N3CCOCC3)nc(N3CCOCC3)n2)c(OC)c1	14%	-17%	?	5%	.
Cc1ccc(SCc2[nH]nc3c2C2(C(=O)Nc4ccc(F)cc42)C(C#N)=C(N)O3)cc1 (configuration not stated)	10%	.	4%	-5%	.
O=C(c1ccco1)N(CCC(c1ccccc1)c1ccco1)Cc1ccc(F)cc1 (configuration not stated)	3%	?	?	-21%	.
O=C(COC(=O)c1ccc(S(=O)(=O)N2CCCCCC2)cc1)NCc1ccc(F)cc1	.	47%	?	?	+
CN1[C@@H]2CC[C@H]1CC(OC(=O)[C@@H](O)c1ccccc1)C2 (some centres not stated)	-3%	-20%	-15%	.	.
CCCc1ccc2oc(C(=O)N3CCCC3)c(C)c2c1	-43%	?	73%	-6%	.
Cc1c(C#N)c2ccccc2n1CC(=O)N1CCCC1	0%	21%	?	4%	.
CCOC(=O)C1=C(COC(=O)[C@@H](NC(=O)c2cccc(C)c2)C(C)C)NC(=O)NC1C (some centres not stated)	.	.	.	1%	.
O=C(NCc1ccccn1)c1cn(-c2ccccc2)nc1-c1ccc(Cl)cc1	5%	5%	?	-9%	.
COC(=O)CCCn1c(C)cc(C(=O)CCl)c1C	.	?	?	11µM*	+
CC(=O)NCCc1ccc(S(=O)(=O)N2CCOCC2)cc1	2%	.	14%	4%	.
COc1ccc(NC(=S)N(Cc2ccc(C)cc2)Cc2ccccn2)cc1	.	?	-4%	-7%	.
Cc1ccc(C)c(/C=C/C(=O)c2ccccc(=O)c2O)c1	-35%	1.5µM*	4.1µM*	3.5µM*	i
O=C1Nc2ccccc2C1=Nc1cccc2ncccc12	-1%	.	.	.	.
CN(C)C(Cc1ccc(C#N)cc1)C(=O)c1ccccc1 (configuration not stated)	5%	15%	1%	-9%	.
COc1ccc(CCN2C(=O)CC(N3CCN(C/C=C/c4ccccc4)CC3)C2=O)cc1OC (configuration not stated)	-3%	?	?	0%	.
Cc1ccc(N(CC(=O)NCc2ccccc2)C(=O)CCC(=O)Nc2nccs2)cc1	3%	-12%	-14%	4%	.
COc1ccc(CCNC(=O)Cn2nnc(-c3ccccc3F)n2)cc1OC	-2%	?	.	?	i
Cc1cccc(NC(=O)CSc2nnc(Cn3cnc4ccccc43)o2)c1	4%	9%	16%	18µM*	i
Cc1ccc(Nc2nnc(SC(C)C(=O)Nc3c(C)n(C)n(-c4ccccc4)c3=O)s2)cc1 (configuration not stated)	24%	0%	-20%	2.8µM*	i

Source: PubChem (National Center for Advancing Translational Sciences (NCATS))
